Bioassay records: PubChem, several laboratories
Beta cell apopt – inhibitors of cytokine-induced beta cell apoptosis, primary screen, luminescence; INS-1E cytokine-induced death, ATP luminescence, 48 h; percent of positive-control rescue, neutral wells zero; protection from apoptosis, % (concentration not given with the values); 300,000 compounds, 0.8% hits; AID 435005, 2010;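 active = Every replicate reaches about 75%, or at least half do and their mean reaches it too, limit read from the data; inconclusive = At least half of replicates reach the limit but their mean does not; inactive = Under half of replicates reach the limit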;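 note: 0% = cytokine-treated negative control wells and 100% = positive control rescue; higher means more ATP so stronger rescue from cytokine killing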
Gli-Sufu block – Gli-Sufu pathway antagonists, primary screen, luciferase luminescence, Sufu-KO-LIGHT cells, uHTS | Sufu-KO-LIGHT fibroblasts, Gli luciferase reporter luminescence | inhibition, % at 5 µM | 340,000 compounds, 0.74% hits;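 active = inhibition above about 55%, limit read from the data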;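 note: 0% = DMSO-treated cells and 100% = wells with medium but no cells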
Mdm2 MdmX PPI – inhibitors of human Mdm2-MdmX association, primary screen, cell-based, luminescence, split luciferase, SaOS-2, uHTS; Protein Mdm4 (Homo sapiens) + E3 ubiquitin-protein ligase Mdm2 (Homo sapiens), …; SaOS-2 split-luciferase Mdm2/MdmX complementation; inhibition, % at 8 µM; AID 485346, 2010; 330,000 compounds, 3% hits;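 active = inhibition of at least 50% at 8 µM in the primary screen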
CSC inhib – cancer stem cell viability inhibitors, primary screen, luminescence | cancer stem cell-like cells viability | inhibition, % at 7.5 µM | 300,000 compounds, 1.1% hits | AID 2717, 2010; in the data active = inhibition above about 75%; inconclusive = no clear call, values can overlap the other calls; tested in HMLE shEcad cells
NR3A LBD binder – binders of NR3A ligand-binding domain, primary screen, biophysical, differential scanning fluorimetry, uHTS. Glutamate receptor ionotropic, NMDA 3A (GRIN3A) ligand-binding domain. NR3A LBD differential scanning fluorimetry, Tm shift; 0% = protein alone, 100% = glycine-bound protein. Tm shift relative to glycine control, % at 25 µM. 340,000 compounds, 2.5% hits;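 active = melting temperature shift of at least 10% of the positive control shift, at one fixed dose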
MPTP block – mitochondrial permeability transition pore inhibitors, primary screen, biochemical, isolated mouse mitochondria, absorbance; 360,000 compounds, 1.4% hits; inhibition, % at 10 µM; Ca2+ swelling absorbance, 30 min;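 active = inhibition of 50% or more, scaled per plate between neutral and stimulator controls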;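 note: 0% = DMSO wells given calcium and 100% = 1 mM EGTA wells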
* hit, by the source's call; u = inconclusive; x = no result shown. This is a sample that favours compounds with a hit; in the whole collection about 6.6% have one here.

SMILES	Beta cell apopt	Gli-Sufu block	Mdm2 MdmX PPI	CSC inhib	NR3A LBD binder	MPTP block
COc1ccc(C(C#N)N2CCC(c3ccccc3)=N2)cc1 (stereo unspecified)	11	17	1	-18	1	-1
CCOc1nc2cnccc2n(CC(=O)Nc2c(C)cccc2CC)c1=O	-5	6	5	-2	0	-1
O=C(NC12CC3CC(CC(C3)C1)C2)c1ccco1	0	3	11	-11	0	0
Cc1cc(Nc2nn(C)c(N)c2C#N)ccc1F	-3	-17	12	-1	0	1
CCOC(=O)c1c(C)n(-c2ccc(C)cc2)c2c(C(C(C)=O)C(=O)O)c(Br)c(O)c(O)c12 (stereo unspecified)	0	7	14	17	20*	-4
CC(C)CC(=O)Nc1ccc(S(=O)(=O)Nc2nccs2)cc1	-8	-9	18	-2	0	0
CCn1c(SCC(N)=O)nnc1-c1ccc(OC)c(OC)c1	0	-3	-9	-10	13*	-1
CCCCCCCc1ccc(-c2ccc(O)cc2)nc1	-2	-57	-60	85*	-2	1
Cc1ccc(-c2cc(NC(=O)c3ccccc3)on2)cc1	-4	-61	-14	15	-13	0
O=C(CNc1cccc2ccccc12)N/N=C/c1ccc([N+](=O)[O-])cc1	-3	-1	-7	4	14*	13
COc1ccc([C@H]2C[C@H](n3cc(COC(=O)c4ccccc4)nn3)[C@@H](O)CN2C(=O)c2cccs2)cc1	x	x	x	x	x	0
Cc1cccc(NNC(=O)C(=O)NNc2cccc(C)c2)c1	1	1	12	93*	1	0
O=C(N=Nc1c(O)[nH]c2ccc(Br)cc12)c1ccco1	x	x	x	x	x	-1
Cc1cnc(C(=O)OCC(=O)N2C(C)CCCC2C)cn1 (stereo unspecified)	-3	2	-9	2	-1	0
CCCCS(=O)(=O)Nc1ccc2ncn(C)c(=O)c2c1	-5	-2	0	0	11*	-2
CSC[C@H]1CN(c2ccccc2)C(=O)[C@@H]1CC(=O)Nc1ccc(Br)cc1	x	x	x	x	x	1
COCC[N+]1(C)CCCCC1	-2	3	19	-9	-1	-3
CCN(CC)c1ccc(C=C2C(=O)OC(c3ccccc3)OC2=O)cc1 (stereo unspecified)	4	-9	11	-6	32*	-3
CCCc1ncc(CN2CCC(C(=O)Nc3cccc(-c4cscn4)c3)CC2)cn1	1	-6	25	-3	0	0
CCC1CCCCN1C(=O)NC(=O)c1ccccc1 (stereo unspecified)	1	3	13	-4	2	-1
Cc1cc(C)c(O)c(-c2cc(C(=O)NCCc3ccc(S(N)(=O)=O)cc3)[nH]n2)c1	1	2	23	9	-5	2
Cc1nc(Nc2cccc(Cl)c2)c2oc3ccccc3c2n1	24	11	34	35	36*	0
CCCn1c(=O)c(C(=O)NNS(=O)(=O)c2ccc(Cl)cc2)c(O)c2ccccc21	-4	1	23	86*	5	1
Cc1ccccc1-n1nc2c(c1NC(=O)C(C)(C)C)CS(=O)(=O)C2	-11	0	-8	1	-1	0
Cc1nc2ccc(S(=O)(=O)Nc3cc(-c4nc5cccnc5s4)ccc3C)cc2s1	2	3	-30	62	2	0
SMILES	Beta cell apopt	Gli-Sufu block	Mdm2 MdmX PPI	CSC inhib	NR3A LBD binder	MPTP block
C[C@@H]1CCCCO[C@H](CN(C)C(=O)Cc2ccccc2)[C@H](C)CN([C@@H](C)CO)C(=O)c2cc(NC(=O)Nc3ccc(F)cc3)ccc2O1	x	x	x	x	x	0
CN(CC(=O)OCC(=O)Nc1ccccc1)S(=O)(=O)c1ccc(Cl)cc1	-5	3	-48	10	18*	2
CCC(Sc1nc(C)cc(C)n1)C(=O)NC1=NN=C(c2ccc(C)cc2)CS1 (stereo unspecified)	127*	-2	-8	45	1	-1
CC(=O)Nc1ccc(S(=O)(=O)Nc2nc3ccc([N+](=O)[O-])cc3s2)cc1	x	-4	-14	-4	16*	0
CCCCC(=O)OCC(=O)C1(O)Cc2c(O)c3c(c(O)c2C(OC2CC(NC(=O)C(F)(F)F)C(O)C(C)O2)C1)C(=O)c1c(OC)cccc1C3=O (stereo unspecified)	x	39	x	x	5	4
CCN1c2ccccc2N(C)C1(C)c1ccccc1 (stereo unspecified)	106*	38	x	43	-7	10
Cc1nc2c(N=Nc3ccccc3F)c(N)nn2c(N)c1C#N	6	-32	25	2	15*	-2
CCOc1ccc(-c2n[nH]c(C)c2Oc2ccc(OC)cc2)c(O)c1	-9	1	3	35	12*	6
NC1=C(Br)C(=O)c2ncccc2C1=O	x	85*	x	x	4	2
CN1CCC(=NNC(=O)CN(c2ccccc2)S(=O)(=O)c2ccccc2)CC1	-3	5	-3	-2	10*	-1
COc1ccc(OC)c(/C=N/n2c(-c3n[nH]c4c3CCC4)n[nH]c2=S)c1	0	4	-22	-8	14*	1
O=c1cc(C(F)(F)F)[nH]c2c(OC(F)(F)F)cccc12	6	-1	-8	79*	-15	33
Cc1nc2ccc(NC(=O)c3ccco3)cc2s1	-3	-31	-28	2	16*	3
CC(=O)C1=C(C)NC(SCC(=O)c2cc(Cl)ccc2Cl)=C(C#N)C1c1ccco1 (stereo unspecified)	x	69*	32	x	-25	4
O=C(COc1ccccc1)NNc1nc2c(F)cccc2s1	-4	-3	12	-1	1	-2
CCN(CC)S(=O)(=O)c1cccc(NC(=O)/C=C/c2ccc([N+](=O)[O-])cc2)c1	3	-1	7	-3	-6	12
COCCn1nnnc1C(c1cccc(C#N)c1)N1CCCCCC1 (stereo unspecified)	-5	7	-10	-22	-14	1
Nc1nc(=S)c2ncn([C@@H]3O[C@H](CO)[C@@H](O)[C@H]3O)c2[nH]1	12	-52	27	98*	4	-2
CCN1CCN(C(=S)Nc2sc(C)c(-c3ccccc3)c2C(=O)OC)CC1	3	13	28	90*	2	0
Cc1nc2cc3c(cc2c(C)c1C(=O)OC(C)C)OCO3	-7	-19	-24	8	-1	0
Cc1ccc(-c2csc(C(O)c3cccc(Cl)c3)n2)cc1C (stereo unspecified)	x	x	x	x	x	3
CC(O)(c1cccc(F)c1)c1nc(-c2cncnc2)cs1 (stereo unspecified)	x	x	x	x	x	0
